# Screen size: about 69,000 compounds; about 8,600 (12%) showed an effect of 50% or more. This is one part of a sample in which strong results are shown more often than they occur.
# System: Plasmodium berghei
# Test: Screen against P. berghei liver stage (PbLuc), transformed with Luciferase, at 10uM
# Assay type: functional, HepG2
# Details: tested at 10 uM
row,Structure (SMILES),INHIBITION
1,O=S(=O)(CCN1CCc2c(ncn2C2CC2)C1)c1ccccc1,-11.4%
2,O=C(c1cccnc1)N1CCOC2(COCCN(c3cncnc3)C2)C1 (stereo not drawn),-2.41%
3,CSCC(=O)N1C[C@@H]2CC[C@H]1CN(Cc1ccccc1)C2,-79.7%
4,CN(C)C(=O)[C@H]1C[C@H]2OCC[C@H]2N(Cc2ccc3ccccc3n2)C1,25.2%
5,CN(CC(N)=O)CC1(c2ccc(Br)cc2)CC1,-28.4%
6,CN1CCN(Cc2cn3c(n2)CN(Cc2ccncc2)CC3)CC1,82.9%
7,O=C(c1ncccn1)N1C[C@@H]2COC[C@]2(c2nnc(C3CC3)o2)C1,-36.5%
8,O=C(c1cc(-c2cn[nH]c2)nc2cc(F)ccc12)N1CCS(=O)(=O)CC1,79.9%
9,CN(Cc1ccc(F)cc1)C(=O)Nc1cccnc1N1CCCC1,-2.33%
10,CN(C(=O)NC1CC1)C1CCN(c2ccc(Cl)cc2)CC1,13.9%
11,Cn1cc(CN2CCS(=O)(=O)C(C)(C)C2)cn1,44.3%
12,COCCN1CCC(c2nc3ccc(N4CCCC4)cn3n2)CC1,52%
13,COc1cc(C(=O)NC(C)(C)CN2CCN(C)CC2)c2ccccc2n1,28.05%
14,Cc1nc2c(N(CCC(N)=O)CCc3ccccc3)ncnc2o1,19.2%
15,Cc1noc([C@@H]2C[C@H](NC(=O)NC3CCCCC3)CN2C)n1,22.2%
16,CN(C)CCN1C(=O)CCC12CCCN(C(=O)CC1CC1)CC2 (stereo not drawn),51.9%
17,Cc1cc(C)n(CC(=O)NCc2ccccn2)n1,3.58%
18,O=C(Cn1nc(-c2ccc(F)cc2)oc1=O)NCCc1ccccc1,27.6%
19,CC(=O)N1Cc2nc(C(=O)NCCc3cccnc3)oc2C1,70.7%
20,CCCn1ncc(-c2ccnc(NC3CC(C)(C)NC(C)(C)C3)n2)c1C,80.1%
21,CNC(=O)C(C)(C)N(C)C(=O)c1cc(COc2ccccc2OC)[nH]n1,-4.23%
22,Cc1c(C(=O)N2CCN(c3ccccn3)CC2)n(C)c2ccc(Cl)cc12,34%
23,CC(C)CN1C[C@@H]2C[C@H](C(=O)N3CCCC3)[C@H](C1)O2,31.5%

row,Structure (SMILES),INHIBITION
1,CN(C)C(=O)CN1C[C@H]2CC[C@@H](C1)N(Cc1cc(F)ccc1F)C2,0.139%
2,Cc1noc(C(C)C)c1C(=O)NCCCN1CCC(C)CC1,-12.1%
3,COc1cc(C2CC(=O)Oc3cc(C)[nH]c(=O)c32)ccc1OCC(=O)O (stereo not drawn),13.1%
4,COc1ccccc1N1CCN(C(=O)Cn2nc(C)c(Cl)c2C)CC1,-29.2%
5,Cc1cccc(CNC(=O)Nc2ccn(CCCC(=O)N(C)C)n2)c1,-6.52%
6,CC(=O)N1CC2(CCCN(Cc3ccc(Cl)cc3)C2)Cc2ccccc21 (stereo not drawn),49.1%
7,Cc1ccc(-c2noc(CCC(=O)NC(C)Cn3cccn3)n2)cc1 (stereo not drawn),22.6%
8,Cc1ccccc1C1(C(=O)N2CCCC(n3cncn3)C2)CC1 (stereo not drawn),27.8%
9,NC(=O)CN1CCOCC(Cc2cccc(F)c2)C1 (stereo not drawn),-44.2%
10,Cc1ccc(OC2(C(=O)O)CCN(C(=O)CCc3ccco3)CC2)cn1,34.4%
11,Cc1noc(CN(Cc2cccc(C#N)c2)Cc2cccs2)n1,1.98%
12,COCC(=O)N(Cc1cccc(C)c1)Cc1ccccc1OC,51.7%
13,CC(C)c1noc(CN2CCCN(Cc3cccs3)CC2)n1,11.6%
14,Cc1nc(CNCC2Cn3nncc3CO2)cs1 (stereo not drawn),5.89%
15,CCNC(=O)[C@@H]1C[C@H](N)CN1c1cc(C(F)(F)F)nc(N2CCCC2)n1,-122%
16,CCOC1CC2(CCN(C(=O)Cc3ccccn3)CC2)C1,31.2%
17,CC(C)c1cc(NC(=O)CNC2CCc3ncnn3C2)on1 (stereo not drawn),65.3%
18,O=C(N[C@@H]1CCN(Cc2cccc3nonc23)C[C@H]1O)c1cccnc1,12.9%
19,CCn1cnnc1C1CCN(C(=O)COc2ccccc2)CC1,53%
20,CC1=Nc2c(c(=O)[nH]n2C(C)C)C(c2ccc(F)c(F)c2)S1 (stereo not drawn),-3.95%
21,Cc1cnn(CC2CN(Cc3ccc(-n4cccn4)cc3)CCO2)c1 (stereo not drawn),40%
22,CCc1nc(C2CCCN2Cc2nnc(Cc3ccccc3)o2)no1 (stereo not drawn),5.97%
23,CCO[C@@H]1CO[C@@]2(CCCN(Cc3scnc3C)C2)C1,5.14%

row,Structure (SMILES),INHIBITION
1,Clc1ccccc1CN1CCc2nc(C3CCNCC3)ncc2C1,23.2%
2,Cc1ccc(S(=O)(=O)N2CCc3nc(C4CCNCC4)ncc3C2)cc1,68.2%
3,CCCc1nc(N2CCCC(C)C2)c2c(n1)c(C)nn2CC (stereo not drawn),66.5%
4,CC(C)NC(=O)[C@H]1C[C@H]2CN(C(=O)NC(C)C)C[C@@H]1O2,24%
5,c1cnc(N2Cc3nccn3CC(COc3cccnc3)C2)nc1 (stereo not drawn),-13.2%
6,CC(=O)N(Cc1ncc(C)o1)C1CCN(Cc2ccccc2C#N)C1 (stereo not drawn),9.64%
7,CC(C)CCn1ccc(NC(=O)N2CCCC2CN2CCOCC2)n1 (stereo not drawn),-0.551%
8,Cc1nn(C)c2nc(N3CCCCC3c3cccnc3)sc12 (stereo not drawn),33.1%
9,COC1C[C@@H]2CN(C(=O)c3[nH]nc4c3CCCC4)C[C@@H]2C1 (stereo partly drawn),24.8%
10,COc1ccc(CNCC2CN(C3CC3)CCO2)cc1OC (stereo not drawn),-13.6%
11,O=C(NCCc1c[nH]cn1)c1ccc(S(=O)(=O)NC2CCOC2)cc1 (stereo not drawn),4.68%
12,CCOc1cc(C=Cc2ncc(C(=O)NC)s2)ccc1OC,72.2%
13,COc1ccc2c(c1)OC1(CCN(Cc3cccc(C)c3)CC1)CC2=O,37.2%
14,CN1CCC(N2CCC(C(=O)N(C)C)CC2)CC1,28.5%
15,Cc1ccoc1C(=O)N1CCOCC2(CCN(c3ncccn3)C2)C1 (stereo not drawn),-19.9%
16,CC1(C)Cc2ccccc2-c2nc(NCCCO)[nH]c(=O)c21,45.8%
17,O=C(c1cnccn1)N1CCN2C[C@H](Oc3cccc(F)c3)C[C@H]2C1,47.5%
18,CCC(C)(C)NC(=O)CSCc1ccc(S(=O)(=O)N(C)C)o1,3.73%
19,CCC(CN1CCOCC1)n1cncc1-c1ccc2c(c1)CCCN2C (stereo not drawn),39.7%
20,CCC(C)(C)NC(=O)c1ncn2c1CN(C)S(=O)(=O)c1ccccc1-2,47.4%
21,O=C(O)c1cccnc1CN1CCCC1CCc1ccccc1 (stereo not drawn),51.2%
22,Cc1cc(CN2CCc3cncnc3C2)no1,23.9%

# Reference: ChEMBL document CHEMBL4513216, “Probing the Open Global Health Chemical Diversity Library for Multistage-Active Starting Points for Next-Generation Antimalarials” (ACS Infect Dis, 2020)
